Experimental findings from PubChem BioAssay (NCATS) are described below.

Unmarked numbers belong to inactive results. Records with an inconclusive call do not appear. The source made the active and inactive calls. Unless noted, calls follow the shape of the dose curve; as a rule, active = well fitted curve in either direction with a large enough effect (not every such curve was filed as active); inconclusive = small, poorly fitted or top-dose-only effect, or another doubt; inactive = flat fitted curve, though single readings scatter. Some results are limits rather than exact numbers.

For experiment [1], the target named is Lysosomal acid glucosylceramidase (Homo sapiens) (UniProt P04062). Nature of the experiment: Glucocerebrosidase-p2 (AID 348; in the data active = potency below about 10 µM; also: potency is read from the fitted curve at half-maximal effect). The following applies: purified GBA, blue fluorogenic substrate, 40 min. Summed up: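 Normal human glucocerebrosidase (0.2 nM) with blue fluorogenic substrate (80 uM final) in citrate/phosphate pH 5.9 with 10mM sodium taurocholate, 0.01% tween-20; 40 min RT, NaOH/glycine stop; fluorescence Ex 365/Em 440; AC50 from a titration from 0.6 nM upwards.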

For experiment [2], the target named is Cytochrome P450 1A2 (Homo sapiens) (UniProt P05177). Briefly: p450-cyp1a2 (AID 410; calls by dose curve; also: potency is read from the fitted curve at half-maximal effect). The following applies: recombinant CYP1A2, luciferin-ME demethylation, luminescence; series mostly up to 11.4 µM. Summed up:
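Read-out is luminescence from luciferin produced by CYP1A2 demethylation of Luciferin-ME (100uM, at Km). Detection reagent stopped the 60 min NADPH-dependent reaction; signals were normalized to 57 uM furafylline.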

The target of experiment [3] is Glucocorticoid receptor (Homo sapiens) (UniProt P04150). Briefly: GR-GFP Redistribution (AID 450;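 active = compounds whose dose series gives a full or clear partial fitted curve of increased nuclear translocation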; also: potency is read from the fitted curve at half-maximal effect). The following applies: U2OS GR-GFP nuclear translocation, laser cytometry, 2 h.
Experiment [4] shares this target. Briefly: GR-EFC Redistribution (AID 451; calls by dose curve; also: potency is read from the fitted curve at half-maximal effect). To be noted: CHO-K1 GR-EFC translocation, beta-gal luminescence, 2 h. An outline of the steps:
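CHO-K1 cells expressing nuclear EA and GR-ED fragments of b-gal; compounds titrated up to 46 uM final, 2 h at 37 C. GR nuclear translocation read as complemented b-gal luminescence after 1 h RT detection.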

The target in experiment [5] is Mitogen-activated protein kinase 10 (Mus musculus) (UniProt Q61831). Nature of the experiment: JNK3 AlphaScreen Assay (AID 530).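 Also: kinase came from lysate of stimulated human HepG2 cells; signal reports phosphorylation of biotinylated GST-cJun 1-79 at Ser73 with 10 µM ATP; % is scaled to controls: 0 for no effect and ±100 for the full control effect.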 The following applies: JNK3 lysate, c-Jun phosphorylation; series mostly up to 57.1 µM. An outline of the steps:
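HepG2 lysate (IL-1b/TNFa pre-activated) + biotin-GST-cJun 1-79 + anti-pSer73 cJun; cpd titration, 15 min RT; ATP 10 uM start; Tris pH 7.6, MgCl2, DTT, vanadate; beads in EDTA buffer; AlphaScreen.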
In general terms: Alpha assays give light when donor and acceptor beads are brought close together.

For experiment [6], the target named is 3',5'-cyclic-AMP phosphodiesterase 4B (Homo sapiens) (UniProt Q07343). Briefly: qHTS Assay for Inhibitors of PDE-IV (AID 607; active = well fitted activation curve with a large enough effect in the main read-out, with a control signal flat, not every such curve was filed as active; also: % of control where 0% means no effect). The following applies: HEK293 ACTOne CNG channel cells, membrane potential fluorescence; series mostly up to 22.9 µM. An outline of the steps: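 Live HEK293 cells with a modified cyclic nucleotide-gated (CNG) channel report intracellular cAMP via membrane-potential dye fluorescence (ex 535/em 590 nm). Endogenous PDE-IV was targeted. Compounds were tested at up to 22.9 uM final; RO 20-1724 100 uM served as control.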

The target of experiment [7] is Cytochrome P450 3A4 (Homo sapiens) (UniProt P08684). Briefly: qHTS Assay for Activators of Cytochrome P450 3A4 (AID 885; active = well fitted curve in the direction sought with a large enough effect; an effect the other way counts as inactive or inconclusive; also: nearly all actives have a fitted effect of over 65% in size). The following applies: recombinant CYP3A4, Luciferin-PPXE luminescence, 60 min; series mostly up to 57.1 µM. Summed up:
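Using 20nM recombinant human CYP3A4 in potassium phosphate (200mM), substrate Luciferin-PPXE at 25uM, luminescent luciferin detection followed a 60-min RT NADPH reaction; data scaled to 57 uM ketoconazole.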
For orientation: In qHTS, concentration-response curves come from the screen itself.

The nature of experiment [8]: AP1 Signaling Pathway (AID 357). Also: % is scaled to controls: 0 for no effect and ±100 for the full control effect. The following applies: ME-180 AP-1-bla reporter, EGF-induced, beta-lactamase ratio, 5 h; at 7.69 µM (top of the series) unless noted. Summed up: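 ME-180 cells with beta-lactamase reporter under AP-1 response element, stimulated with EC50 EGF; compounds tested in titration series, 5 h at 37 °C. CCF4 substrate added 2.5 h at room temperature; 460/530 nm emission ratio gave %activity and AC50.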

Experiment [9] can be described thus: NFAT Signaling Pathway (AID 444).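 Also: carbachol stimulus at about its EC50 of 1 µM final; % is scaled to controls: 0 for no effect and ±100 for the full control effect.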 To be noted: Jurkat NFAT-bla M1, carbachol, beta-lactamase ratio, 5 h; at 7.69 µM (top of the series) unless noted. Summed up:
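Jurkat cells with NFAT-driven β-lactamase reporter and co-expressed M1 receptor, stimulated with carbachol (final 1 uM, ~EC50), compound titration, 5 h at 37 °C. CCF4 loaded 1 h at RT; 460/530 nm ratio gave %activity and AC50.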

Experiment [10] is described as follows: Stat Signaling Pathway (AID 446).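 Also: ME-180 cervical cancer cells given 40 pM IL-6 alongside compound; SIE-controlled beta-lactamase reporter measured as 460/530 nm FRET emission ratio; % is scaled to controls: 0 for no effect and ±100 for the full control effect.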 The following applies: ME-180 (cervical carcinoma) SIE beta-lactamase reporter, IL-6 stimulated, 5 h; at 7.69 µM (top of the series) unless noted. An outline of the steps:
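Overnight-plated ME-180 cells bearing a STAT Inducible Element beta-lactamase reporter; 5 h co-exposure to compound and 40 pM IL-6; values normalized to 300 pM IL-6 and 125 nM JAK inhibitor controls.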

The target in experiment [11] is Cytochrome P450 2C9 (Homo sapiens) (UniProt P11712). Briefly: qHTS Assay for Inhibitors and Substrates of Cytochrome P450 2C9 (AID 883; active = well fitted curve in the direction sought with a large enough effect; an effect the other way counts as inactive or inconclusive; also: % is scaled to controls: 0 for no effect and ±100 for the full control effect; nearly all actives have a fitted effect of over 60% in size). To be noted: recombinant CYP2C9, luciferin-H luminescence, 60 min; series mostly up to 57.1 µM. Summed up: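 10nM CYP2C9 + 100uM Luciferin-H (=KM), 25mM KPO4; cpd 10 min 37C; NADPH regen, 60 min 37C; stop/detect with P450 Glo-Buffer 20 min; luminescence. Norm. to 57uM sulphaphenazole as full inhibition.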

The target in experiment [12] is Cytochrome P450 2D6 (Homo sapiens) (UniProt P10635). Briefly: qHTS Assay for Inhibitors and Substrates of Cytochrome P450 2D6 (AID 891; active = well fitted curve in the direction sought with a large enough effect; an effect the other way counts as inactive or inconclusive; also: nearly all actives have a fitted effect of over 60% in size; also: potency is read from the fitted curve at half-maximal effect). The following applies: recombinant CYP2D6, luciferin-ME EGE luminescence; series mostly up to 11.4 µM. An outline of the steps:
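Luminescent read-out of luciferin formed by 5 nM human CYP2D6 demethylating 30 uM Luciferin-ME EGE (Km level) over 60 min at room temperature after NADPH regeneration addition. Data normalized to full inhibition by 1.43 uM quinidine.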

Experiment [13] addresses Cytochrome P450 2C19 (Homo sapiens) (UniProt P33261). Briefly: qHTS Assay for Inhibitors and Substrates of Cytochrome P450 2C19 (AID 899; active = well fitted curve in the direction sought with a large enough effect; an effect the other way counts as inactive or inconclusive; also: % is scaled to controls: 0 for no effect and ±100 for the full control effect; nearly all actives have a fitted effect of over 60% in size). To be noted: recombinant CYP2C19, luciferin-H EGE luminescence; series mostly up to 11.4 µM. An outline of the steps: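 Luminescent read-out of luciferin formed from Luciferin-H EGE (10uM, equal to KM). Enzyme 5nM in 50mM KPO4; compound added, 10 min at 37C, then NADPH regenerating system for 60 min at 37C. Full inhibition defined by 57uM ketoconazole.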

Experiment [14] addresses Ubiquitin carboxyl-terminal hydrolase 1 (Homo sapiens) (UniProt O94782). Briefly: Inhibitors of USP1/UAF1: Pilot qHTS (AID 504865; active = well fitted curve in the direction sought with a large enough effect; an effect the other way counts as inactive or inconclusive;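 also: rhodamine fluorescence freed from ubiquitin-rhodamine substrate followed over time; top concentration of the series differs between compounds; % is scaled to controls: 0 for no effect and ±100 for the full control effect; nearly all actives have a fitted effect of over 35% in size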). To be noted: purified USP1/UAF1, Ub-rhodamine cleavage fluorescence; series mostly up to 114 µM. Summed up:
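USP1/UAF1 complex at 1 nM preincubated 15 min at room temperature with compound, then Ub-Rho substrate added at 150 nM final. Fluorescence (480/540 nm) read kinetically in 50 mM HEPES pH 7.8, 0.5 mM EDTA, 1 mM TCEP, 0.1 mg/ml BSA, 0.01% Tween-20.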

3',5'-cyclic-AMP phosphodiesterase 4B (Homo sapiens), sequence (Q07343 whole entry, looked up): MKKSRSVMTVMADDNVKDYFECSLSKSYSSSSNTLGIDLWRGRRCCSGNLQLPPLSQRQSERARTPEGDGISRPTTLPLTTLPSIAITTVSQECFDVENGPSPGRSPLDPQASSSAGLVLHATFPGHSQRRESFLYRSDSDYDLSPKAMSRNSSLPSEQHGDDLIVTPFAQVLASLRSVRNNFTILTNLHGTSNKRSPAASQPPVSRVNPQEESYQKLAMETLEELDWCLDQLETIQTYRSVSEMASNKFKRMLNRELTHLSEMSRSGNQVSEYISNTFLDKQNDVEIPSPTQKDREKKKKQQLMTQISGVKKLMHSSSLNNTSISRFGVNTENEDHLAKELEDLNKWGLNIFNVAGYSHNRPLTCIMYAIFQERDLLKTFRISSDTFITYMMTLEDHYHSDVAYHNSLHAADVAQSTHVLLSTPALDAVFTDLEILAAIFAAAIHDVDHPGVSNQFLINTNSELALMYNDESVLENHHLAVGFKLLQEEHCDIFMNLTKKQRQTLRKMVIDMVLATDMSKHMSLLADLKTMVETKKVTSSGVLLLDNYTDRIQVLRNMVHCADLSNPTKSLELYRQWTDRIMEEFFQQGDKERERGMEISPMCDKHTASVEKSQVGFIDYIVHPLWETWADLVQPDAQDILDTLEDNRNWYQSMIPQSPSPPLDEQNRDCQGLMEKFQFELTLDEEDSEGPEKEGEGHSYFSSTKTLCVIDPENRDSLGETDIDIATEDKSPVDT
Lysosomal acid glucosylceramidase (Homo sapiens), sequence (P04062 whole entry, looked up): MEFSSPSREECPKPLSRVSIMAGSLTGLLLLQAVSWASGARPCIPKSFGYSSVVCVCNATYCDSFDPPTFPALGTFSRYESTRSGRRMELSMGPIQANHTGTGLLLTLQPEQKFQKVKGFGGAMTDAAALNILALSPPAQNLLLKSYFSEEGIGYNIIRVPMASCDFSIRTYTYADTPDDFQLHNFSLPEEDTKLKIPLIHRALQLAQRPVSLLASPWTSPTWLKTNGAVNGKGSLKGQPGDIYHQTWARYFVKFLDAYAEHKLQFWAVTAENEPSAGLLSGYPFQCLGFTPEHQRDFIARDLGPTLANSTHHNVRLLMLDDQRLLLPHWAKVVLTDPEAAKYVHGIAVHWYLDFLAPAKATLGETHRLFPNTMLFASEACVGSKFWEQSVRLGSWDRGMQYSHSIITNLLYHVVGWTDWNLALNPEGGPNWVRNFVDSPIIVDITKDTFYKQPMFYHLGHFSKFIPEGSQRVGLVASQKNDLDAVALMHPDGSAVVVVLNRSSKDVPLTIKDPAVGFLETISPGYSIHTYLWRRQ
Glucocorticoid receptor (Homo sapiens), sequence (P04150 whole entry, looked up): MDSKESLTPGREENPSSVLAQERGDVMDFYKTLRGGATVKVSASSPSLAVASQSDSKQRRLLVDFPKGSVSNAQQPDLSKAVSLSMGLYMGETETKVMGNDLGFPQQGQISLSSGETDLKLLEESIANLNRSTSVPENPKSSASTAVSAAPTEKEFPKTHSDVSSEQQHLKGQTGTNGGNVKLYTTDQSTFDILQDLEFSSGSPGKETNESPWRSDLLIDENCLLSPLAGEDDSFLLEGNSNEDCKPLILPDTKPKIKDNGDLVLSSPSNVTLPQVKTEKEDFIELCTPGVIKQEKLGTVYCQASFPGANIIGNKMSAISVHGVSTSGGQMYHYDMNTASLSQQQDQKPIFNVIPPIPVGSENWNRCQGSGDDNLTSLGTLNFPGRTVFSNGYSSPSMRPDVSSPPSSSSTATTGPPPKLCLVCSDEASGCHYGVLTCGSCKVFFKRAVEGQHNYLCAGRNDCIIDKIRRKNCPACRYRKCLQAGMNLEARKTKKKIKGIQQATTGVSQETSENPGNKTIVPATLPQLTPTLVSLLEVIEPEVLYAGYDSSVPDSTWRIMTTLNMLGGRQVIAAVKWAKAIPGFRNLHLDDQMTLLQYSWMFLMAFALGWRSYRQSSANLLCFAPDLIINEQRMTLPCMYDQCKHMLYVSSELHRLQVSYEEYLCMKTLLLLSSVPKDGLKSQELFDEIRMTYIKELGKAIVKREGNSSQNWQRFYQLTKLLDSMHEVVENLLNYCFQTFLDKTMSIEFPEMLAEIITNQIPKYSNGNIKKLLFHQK
Cytochrome P450 1A2 (Homo sapiens), sequence (P05177 whole entry, looked up): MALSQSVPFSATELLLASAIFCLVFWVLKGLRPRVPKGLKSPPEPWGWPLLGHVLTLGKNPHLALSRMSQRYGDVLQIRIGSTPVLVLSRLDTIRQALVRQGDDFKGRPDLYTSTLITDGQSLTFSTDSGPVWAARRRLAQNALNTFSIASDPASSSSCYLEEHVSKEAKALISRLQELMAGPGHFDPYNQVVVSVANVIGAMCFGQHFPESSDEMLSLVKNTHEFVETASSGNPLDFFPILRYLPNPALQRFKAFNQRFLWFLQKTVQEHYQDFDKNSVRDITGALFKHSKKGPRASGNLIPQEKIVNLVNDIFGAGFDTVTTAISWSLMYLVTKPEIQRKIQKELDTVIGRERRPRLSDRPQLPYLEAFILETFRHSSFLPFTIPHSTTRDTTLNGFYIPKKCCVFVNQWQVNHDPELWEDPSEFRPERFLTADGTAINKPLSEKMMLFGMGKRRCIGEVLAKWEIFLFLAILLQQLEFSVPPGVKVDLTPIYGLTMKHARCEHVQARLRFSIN
Cytochrome P450 2D6 (Homo sapiens), sequence (P10635 whole entry, looked up): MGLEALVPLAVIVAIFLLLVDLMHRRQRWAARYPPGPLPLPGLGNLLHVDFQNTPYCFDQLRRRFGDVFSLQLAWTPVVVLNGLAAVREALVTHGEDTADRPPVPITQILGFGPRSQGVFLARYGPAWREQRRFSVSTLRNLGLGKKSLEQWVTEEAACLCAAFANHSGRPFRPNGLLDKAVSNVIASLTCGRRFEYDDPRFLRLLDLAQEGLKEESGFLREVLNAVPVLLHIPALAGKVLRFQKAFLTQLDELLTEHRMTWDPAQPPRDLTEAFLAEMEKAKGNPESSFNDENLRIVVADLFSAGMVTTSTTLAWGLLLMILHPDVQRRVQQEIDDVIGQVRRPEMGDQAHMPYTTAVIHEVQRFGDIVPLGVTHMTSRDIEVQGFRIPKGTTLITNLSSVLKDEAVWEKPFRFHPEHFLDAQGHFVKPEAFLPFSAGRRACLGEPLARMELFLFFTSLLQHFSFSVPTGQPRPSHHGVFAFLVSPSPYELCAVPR
Cytochrome P450 3A4 (Homo sapiens), sequence (P08684 whole entry, looked up): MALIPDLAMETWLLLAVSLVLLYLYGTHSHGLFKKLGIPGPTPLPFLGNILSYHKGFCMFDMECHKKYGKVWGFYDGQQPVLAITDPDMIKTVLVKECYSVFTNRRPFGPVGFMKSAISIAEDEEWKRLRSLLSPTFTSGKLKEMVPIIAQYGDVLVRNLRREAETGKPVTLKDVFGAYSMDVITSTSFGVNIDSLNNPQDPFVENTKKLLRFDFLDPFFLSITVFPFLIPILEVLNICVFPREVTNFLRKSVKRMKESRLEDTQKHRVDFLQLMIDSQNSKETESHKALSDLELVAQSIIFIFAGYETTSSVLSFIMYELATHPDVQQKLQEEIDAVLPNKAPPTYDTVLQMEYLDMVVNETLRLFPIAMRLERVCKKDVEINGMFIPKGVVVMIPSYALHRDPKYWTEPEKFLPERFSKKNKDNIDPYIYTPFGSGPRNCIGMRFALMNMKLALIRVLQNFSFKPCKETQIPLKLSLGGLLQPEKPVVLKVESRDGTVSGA
Cytochrome P450 2C19 (Homo sapiens), sequence (P33261 whole entry, looked up): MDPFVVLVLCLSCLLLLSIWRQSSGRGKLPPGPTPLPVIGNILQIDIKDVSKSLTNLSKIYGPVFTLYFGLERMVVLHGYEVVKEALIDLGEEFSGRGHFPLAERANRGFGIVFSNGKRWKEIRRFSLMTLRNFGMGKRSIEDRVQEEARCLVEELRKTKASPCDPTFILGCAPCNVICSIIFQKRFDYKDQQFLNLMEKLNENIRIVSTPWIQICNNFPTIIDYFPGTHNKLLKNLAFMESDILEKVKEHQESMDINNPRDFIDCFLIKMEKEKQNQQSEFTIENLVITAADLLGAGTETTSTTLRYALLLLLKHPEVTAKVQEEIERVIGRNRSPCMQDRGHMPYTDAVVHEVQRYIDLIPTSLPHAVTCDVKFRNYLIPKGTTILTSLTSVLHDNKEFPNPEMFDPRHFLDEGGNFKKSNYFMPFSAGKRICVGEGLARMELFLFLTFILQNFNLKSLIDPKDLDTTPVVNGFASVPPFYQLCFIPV
Cytochrome P450 2C9 (Homo sapiens), sequence (P11712 whole entry, looked up): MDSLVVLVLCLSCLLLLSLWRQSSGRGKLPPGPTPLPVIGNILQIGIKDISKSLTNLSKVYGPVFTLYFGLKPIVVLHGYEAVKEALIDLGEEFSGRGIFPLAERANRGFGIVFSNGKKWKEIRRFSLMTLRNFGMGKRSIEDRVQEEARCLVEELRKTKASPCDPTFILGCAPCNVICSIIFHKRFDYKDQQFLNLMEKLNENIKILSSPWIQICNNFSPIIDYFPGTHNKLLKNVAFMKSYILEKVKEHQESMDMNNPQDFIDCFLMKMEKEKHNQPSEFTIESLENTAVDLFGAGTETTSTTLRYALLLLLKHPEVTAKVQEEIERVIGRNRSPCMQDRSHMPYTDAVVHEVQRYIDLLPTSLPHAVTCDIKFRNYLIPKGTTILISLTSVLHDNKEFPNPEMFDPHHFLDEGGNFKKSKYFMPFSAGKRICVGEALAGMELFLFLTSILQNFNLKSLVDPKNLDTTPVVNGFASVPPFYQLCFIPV

With `O=C(c1ccccc1)[C@H]1[C@H](c2ccccc2[N+](=O)[O-])N1C1CCCCC1` (stereo partly specified), the Potency in experiment [1] was more than 11.4 µM; in [2] it was 0.631 µM (active); in [3], more than 46 µM; in experiment [4], more than 9.22 µM. Also, in experiment [5], the activity change, negative = inhibition is -6.49% [at 11.4 µM]. Also, the call in experiment [6] was inactive. Moreover, in experiment [7], the activity change, positive = activation is -50.5% [at 11.4 µM].
As for `CC(C)CCC1(CCN)C(=O)NC(=O)NC1=O`, the activity change, negative = inhibition in [8] is 5.02%; in [9], 4.97%; in experiment [5] it was -0.876% [at 11.4 µM]. For the same molecule, in [2], the Potency result was “inactive”. In addition, in experiment [10], the activity, negative = inhibition is 1.34%. For the same molecule, the Potency in experiment [3] is more than 46 µM; in experiment [4] it was more than 9.22 µM. The molecule was called inactive in experiment [6].
As for `C[As+](C)(c1ccc(Br)c([N+](=O)[O-])c1)c1ccc(Br)c([N+](=O)[O-])c1.O=[N+]([O-])O`, the Potency in [1] was more than 11.4 µM; in experiment [3], more than 46 µM; in experiment [4], more than 9.22 µM. Further, the activity change, negative = inhibition in experiment [8] is 10.5%; in [9] it was -2.2%; in experiment [5], -0.633% [at 11.4 µM]. The molecule was called inactive in experiment [6].
As for `O=C(O)C[C@H]1OCC=C2CN3CC[C@@]45C6=CC(=O)C(=O)C([N+](=O)[O-])=C6N[C@H]4[C@H]1[C@H]2C[C@@H]35`, the Potency was more than 11.4 µM in experiment [1] and more than 9.22 µM in experiment [4]. Further, the results for the activity change, negative = inhibition in experiment [8], in experiment [9] and in [5] were 4.93%, 2.25% and -0.499% [at 11.4 µM], respectively. The activity, negative = inhibition in experiment [10] is 2.08%. In addition, the molecule was called inactive in experiment [6].
Turning to `NS(=O)(=O)C[C-]1C=C[CH]([Sb-]([Cl])([Cl])([Cl])([Cl])[Cl])C=C1.c1ccncc1` (stereo unspecified), the Potency in [1] was more than 11.4 µM. The activity change, negative = inhibition in experiment [8] is 2.96%; in experiment [9] it was 2.26%; in experiment [5], 4.62% [at 11.4 µM]. Further, the activity, negative = inhibition in [10] was 19.7%. Moreover, the outcome in experiment [6] was inactive.
Take `COc1cc2c3cc1Oc1c(O)c(OC)cc4c1[C@@H](Cc1ccc(cc1)Oc1cc(ccc1O)C[C@H]3N(C)CC2)N(C)CC4`: the Potency in experiment [1] was more than 11.4 µM; in [3], more than 46 µM; in experiment [4], more than 9.22 µM. Further, the values for the activity change, negative = inhibition in [8], in experiment [9] and in experiment [5] were 5.28%, -11.5% and 4.78% [at 11.4 µM], respectively. Moreover, the outcome in [6] was inactive.
Regarding `COc1cccc2c1C(=O)c1c(O)c3c(c(O)c1C2=O)C[C@](O)(/C(C)=N\O)C[C@@H]3O[C@H]1C[C@H](N)[C@@H](O)[C@H](C)O1`, the Potency is more than 11.4 µM in [1], more than 46 µM in experiment [3] and more than 9.22 µM in experiment [4]. Further, the activity change, negative = inhibition was 26.1% in experiment [8], -24.2% in [9] and -16.4% [at 11.4 µM] in [5]. The molecule was classed as inactive in [6].
As to `NNc1c(C(N)=O)c2c(N)ncnc2n1[C@@H]1O[C@H](CO)[C@@H](O)[C@@H]1O`, the Potency in [1] was more than 11.4 µM; in experiment [3], more than 46 µM; in experiment [4] it was more than 9.22 µM. Moreover, the activity change, negative = inhibition is 6.43% in experiment [9], -2.85% [at 11.4 µM] in [5] and -2.73% [at 11.4 µM] in experiment [11]. In experiment [6], the molecule was called inactive. Moreover, the Potency entry in experiment [12] and in experiment [13] was “inactive” in each case.
On to `CC[C@@H]1CN2CCc3cc(OC)c(OC)cc3[C@H]2C[C@@H]1C[C@@H]1NCCc2cc(O)c(OC)cc21`, for which the activity change, negative = inhibition in experiment [8] was -117% [at 17.2 µM] (active); in [9], -126% [at 17.2 µM] (active). Besides, the Potency result in [2], in [5] and in experiment [14] was “inactive” throughout. In addition, the activity, negative = inhibition in [10] is -100% [at 17.2 µM] (active). Also, the Potency in experiment [3] and in experiment [4] was more than 20.6 µM in each case.
In the case of `O=C(O)[C@@H]1[C@H](C(=O)O)[C@]2(Cl)C(Cl)=C(Cl)[C@@]1(Cl)C2(Cl)Cl`, the results for the Potency in [1], in experiment [3] and in [4] were more than 11.4 µM, more than 46 µM and more than 9.22 µM, respectively. The Potency entry in experiment [2] was “inactive”. For the same molecule, the activity change, negative = inhibition is 11.1% in experiment [9] and 0.126% [at 11.4 µM] in experiment [5]. Besides, in experiment [10], the activity, negative = inhibition is 3.47%. Besides, the molecule was called inactive in experiment [6].
Regarding `CC(=O)O[C@H]1CC[C@H]2[C@@H]3CCC4=C[C@@H](C5SCCS5)[C@H](OC(C)=O)C[C@]4(C)[C@H]3CC[C@@]12C`, the Potency is more than 11.4 µM in experiment [1], more than 46 µM in experiment [3] and more than 9.22 µM in experiment [4]. For the same molecule, the activity change, negative = inhibition in experiment [8] was -2.54%. For the same molecule, the activity, negative = inhibition in experiment [10] was 0.282%. The result in experiment [6] was inactive.
Regarding `COC1=C(C)C(=O)c2c(c(COC(N)=O)c3n2C[C@@H]2[C@@H]3N2C)C1=O` (stereo partly specified), the Potency in experiment [1] is more than 11.4 µM; in experiment [3] it was more than 46 µM; in [4] it was more than 9.22 µM; in experiment [12] it was 1.58 µM (active). Moreover, the activity change, negative = inhibition in experiment [5] was -0.1% [at 11.4 µM]. Moreover, the call in experiment [6] was inactive.
